This note sets out measurements from PubChem BioAssay (NCATS).

Records with an inconclusive call do not appear. Values without a mark were called inactive. Active and inactive are the calls of the source. Unless noted, calls come from the whole dose curve; as a rule, active = well fitted curve in the direction sought with a large enough effect; inconclusive = small, poorly fitted or top-dose-only effect, or another doubt; inactive = no such curve, though single readings can be large; an effect the other way counts as inactive or inconclusive.
% is set by controls: 0 for no effect and ±100 for the full control effect.

System in one experiment: not listed separately
Nature of the experiment: Primary qHTS for small molecule stabilizers of the endoplasmic reticulum resident proteome: Secreted ER Calcium Modulated Protein (SERCaMP) assay (AID 1508630). To be noted: SH-SY5Y GLuc-SERCaMP (Gaussia luciferase released on ER calcium loss) secretion, thapsigargin, luminescence; series mostly up to 38.4 µM; activity change, negative = inhibition: at the top concentration. The method, boiled down:
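The SH-SY5Y reporter protocol was run at 3 concentrations up to 38.3 uM (primary) or 11 concentrations (follow-up): 16 h compound, 100 nM thapsigargin for 4 h, then extracellular luciferase luminescence.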
For orientation: Quantitative high-throughput screening tests each substance at several concentrations.
In the case of `O=C1OC2(c3cc(Br)c(O)cc3Oc3c2cc(Br)c(O)[c]3[Hg])c2ccccc21` (centres undefined), the “activity change, negative = inhibition” value is -27.4% [at 13 µM].

For the compound `CC1(C)S[C@@H]2[C@H](N)C(=O)N2[C@H]1C(=O)O`, the “activity change, negative = inhibition” value is -6.26%. Take `C=CCN1CC[C@]23c4c5ccc(O)c4O[C@@H]2/C(=N/N=C2\CC[C@@]4(O)C6Cc7ccc(O)c8c7[C@@]4(CCN6CC=C)[C@@H]2O8)CC[C@@]3(O)C1C5`: the “activity change, negative = inhibition” value was 157%. With `Ic1ccccc1CNC1C2CCN(CC2)C1C(c1ccccc1)c1ccccc1` (centres undefined), the “activity change, negative = inhibition” value is 198%.

In the case of `COc1ccc2c(c1)/C(=C/c1cnc[nH]1)C(=O)N2`, the “activity change, negative = inhibition” value is 84.5%. In the case of `Cc1cccc(C(C)c2cnc[nH]2)c1C` (centres undefined), the “activity change, negative = inhibition” value was 0.472%.

On to `CN(N=O)c1cc(O)ccc1O`, for which the “activity change, negative = inhibition” value is 93.7%. In the case of `CN(N=O)c1ccc(O)c(O)c1`, the “activity change, negative = inhibition” value is -25%.

In the next experiment the target is Cytochrome P450 2D6 (Homo sapiens) (UniProt P10635). Nature of the experiment: Cytochrome P450 family 2 subfamily D member 6 (CYP2D6) small molecule antagonists: luciferase biochemical (cell-free) qHTS assay (AID 1645840; active = well fitted curve in the direction sought with a large enough effect in the repeat runs; an effect the other way counts as inactive or inconclusive; note: nearly all actives have a fitted effect of over 55% in size; note: potency is the fitted concentration of half-maximal effect). To be noted: P450-Glo CYP2D6 enzyme, luciferin luminescence, 1 h; series mostly up to 57.4 µM; activity change, negative = inhibition: at the top concentration. An outline of the steps: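 P450-Glo CYP2D6 system: proluciferin substrate converted by enzyme to luciferin, read by luminescence proportional to activity. Enzyme-substrate mix with compound 10 min at room temperature, then NADPH regeneration 1 h before detection reagent.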
Cytochrome P450 2D6 (Homo sapiens), sequence (P10635 whole entry, looked up): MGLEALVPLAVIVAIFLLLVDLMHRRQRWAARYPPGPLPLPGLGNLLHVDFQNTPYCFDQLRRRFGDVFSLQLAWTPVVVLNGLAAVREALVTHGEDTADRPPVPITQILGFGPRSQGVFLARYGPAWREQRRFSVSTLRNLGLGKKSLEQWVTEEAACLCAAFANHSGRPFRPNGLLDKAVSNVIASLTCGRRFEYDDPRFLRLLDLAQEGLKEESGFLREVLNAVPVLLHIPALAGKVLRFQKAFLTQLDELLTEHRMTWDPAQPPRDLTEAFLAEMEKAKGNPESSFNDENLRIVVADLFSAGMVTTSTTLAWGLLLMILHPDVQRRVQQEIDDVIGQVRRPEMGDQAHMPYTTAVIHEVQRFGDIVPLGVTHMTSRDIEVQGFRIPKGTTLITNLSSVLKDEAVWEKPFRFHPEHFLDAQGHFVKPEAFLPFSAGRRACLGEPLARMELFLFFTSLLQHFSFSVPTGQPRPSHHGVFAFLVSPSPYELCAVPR
Turning to `COCC(C)N(C(=O)CCl)c1c(C)csc1C` (centres undefined), the “activity change, negative = inhibition” value was 6.91%. The same measure, in the same setting: under `CCCC(C)C1(CC)C(=O)NC(=O)NC1=O` (centres undefined) stands 8.61%. With `O=C(NC(=O)c1c(F)cccc1F)Nc1ccc(Cl)c(Oc2ncc(C(F)(F)F)cc2Cl)c1`, the Potency is 1.51 µM (active). In the case of `CCCCCCCCOC(=O)c1ccccc1C(=O)OCCCCCCCC`, the “activity change, negative = inhibition” value was 10.3%. On the same count and under the same terms, the same measure for `C#CC(C)(O)CC` (centres undefined): 4.92%.

Take `CCNC(C)Cc1cccc(C(F)(F)F)c1` (centres undefined): the Potency was 3.79 µM (active).
